Measured values as given in PMC7819943, “Rice protein-binding microarrays: a tool to detect cis-acting elements near promoter regions in rice”.
In all, about 68,000 sequences were measured (“fluorescence intensity (a.u.)”: median about 9,100, highest 2% from about 16,000 on). The entries come from a sample that favours the highest values as a whole.

What follows are sequences tested against OsWRKY34 (Oryza sativa, UniProt Q0JBA9 1-250) (assay: protein-binding microarray (RPBM); PBS, 2% BSA, 51.3 ng/ul salmon testes DNA, 50 uM zinc acetate, 200 nM TF, 25 C, 1 h; high values mean tight binding). Conditions: protein: recombinant; tags: N-terminal polyhistidine and DsRed monomer fusion (pET32a); label: CyDye5-dUTP incorporated in the synthesized complementary strand; 3' TTTTT single-stranded linker to array surface; dsDNA, one strand shown.
OsWRKY34, sequence (Q0JBA9 entry or part of it): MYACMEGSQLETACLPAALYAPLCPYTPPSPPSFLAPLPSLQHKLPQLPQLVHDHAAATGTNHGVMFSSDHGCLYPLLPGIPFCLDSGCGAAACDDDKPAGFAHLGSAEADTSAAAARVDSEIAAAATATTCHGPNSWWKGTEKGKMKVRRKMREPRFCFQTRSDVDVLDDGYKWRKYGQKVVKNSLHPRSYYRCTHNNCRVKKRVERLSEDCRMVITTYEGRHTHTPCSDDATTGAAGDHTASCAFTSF
Summary of the method: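 The binding signal is fluorescence intensity per array feature (arbitrary units). Readings came from an Axon 4000B scanner after a washed, 2% BSA-blocked, double-stranded custom Agilent array had been incubated for 1 h at 25 °C with 200 nM protein and 50 µM zinc acetate. The protein was a Ni–NTA-purified transcription factor fused N-terminally to polyhistidine and DsRed, expressed in E. coli BL21-CodonPlus.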
In the case of “CGTTCTCTCTCTCCTAGAACCACAGTTCAACCACTGTTTCCGGAGTCACCTAGTGCAG”, the binding signal is reported as 8580 fluorescence intensity (a.u.).
For “TCGTGTTGGTGGTGGTGGTGGTGTGCGGGCGGGCGGGCGCCGGAGTCACCTAGTGCAG”, the binding signal was 33300 fluorescence intensity (a.u.).
“CATCGACTACCTGCCATTCTTCTACTCCAGGGTCTTCTCGCGGAGTCACCTAGTGCAG” was tested, and the binding signal was 9510 fluorescence intensity (a.u.).
For “TTCTTATTTGCAAGTATACTGTTTTGCTTTTCTCTCTAATCGGAGTCACCTAGTGCAG”, the binding signal was 9690 fluorescence intensity (a.u.).
For “CCTTCTTTCCCTTTTCCCATCTGGCAAGATTTTTCTTATTCGGAGTCACCTAGTGCAG”, the binding signal was 9610 fluorescence intensity (a.u.).
“CTCGCCGCGTGCTCCTTTACTGCTCTCTGCTCGCGCAGGACGGAGTCACCTAGTGCAG” was tested, and the binding signal was 9230 fluorescence intensity (a.u.).
“CAGCCACCTCCTCCTCTTCTTCCCCAACTTTCTGCTTGATCGGAGTCACCTAGTGCAG” was tested, and the binding signal was 9300 fluorescence intensity (a.u.).
For “CCTTGCCTAGTCGCTGCTGCTGTTTATAAATTTCAACTCCCGGAGTCACCTAGTGCAG”, the binding signal was 8810 fluorescence intensity (a.u.).
“GTACTCCTGGTCCGCATCCACCGTCCATCCGCGTACCGCACGGAGTCACCTAGTGCAG” was tested, and the binding signal was 11000 fluorescence intensity (a.u.).
“CTTTTTAATCAACGTTTGACCATTCGTCTTATTCAATTTTCGGAGTCACCTAGTGCAG” was tested, and the binding signal was 10900 fluorescence intensity (a.u.).
In the case of “CTATCGCCACCTTTTGCCTTGATTTCTCCTTATTGCTAAACGGAGTCACCTAGTGCAG”, the binding signal is reported as 14600 fluorescence intensity (a.u.).
For “CTGACCACCAACAGGGTCACTGTCGCGTTTGCTCGATACTCGGAGTCACCTAGTGCAG”, the binding signal was 9920 fluorescence intensity (a.u.).
“TTAACCTCTCTCTTAATTTCAGTTTGTTTGTTCGTTCGTTCGGAGTCACCTAGTGCAG” was tested, and the binding signal was 9010 fluorescence intensity (a.u.).
“GTGTGGGTGGCAGGGTGTGTTGAGGAGGTGCCCGCGTTGCCGGAGTCACCTAGTGCAG” was tested, and the binding signal was 10300 fluorescence intensity (a.u.).
With “TATATATATATATATATATATATATAGAAATTAAGTCAAACGGAGTCACCTAGTGCAG” the binding signal was 8940 fluorescence intensity (a.u.).
For “TGCGTCCCTCTTCCTTCATTCTCCTGACGCCTAGGGCCCACGGAGTCACCTAGTGCAG”, the binding signal was 8280 fluorescence intensity (a.u.).
With “CTCCATCCTAAAATGTTTGACGCCGTTGACTTTTTTAAATCGGAGTCACCTAGTGCAG” the binding signal was 24500 fluorescence intensity (a.u.).
In the case of “TTTGTTGGTTGGTTTGACCCTTCCTAATCCTACCTTTGGTCGGAGTCACCTAGTGCAG”, the binding signal is reported as 8160 fluorescence intensity (a.u.).
For “CGCCGCCCATCTTGTCCCAATTCGGCTCCTATAAATTTCCCGGAGTCACCTAGTGCAG”, the binding signal was 8750 fluorescence intensity (a.u.).
With “GTGTAACTTGTTTTGCTAGGGTTTTTGATTGCTTTTTACTCGGAGTCACCTAGTGCAG” the binding signal was 12000 fluorescence intensity (a.u.).
For “TTTCAAAATATTTGACTCCGTTGATTTTTTTAGCACATGTCGGAGTCACCTAGTGCAG”, the binding signal was 9070 fluorescence intensity (a.u.).
“CTAAATGTTTGACACCGTTGACTTTTTTAAATATGTTTGACGGAGTCACCTAGTGCAG” was tested, and the binding signal was 23300 fluorescence intensity (a.u.).
With “GTTGGTTGGCTGTTCCTTGCTTTCATCCAGCTAGCTACTGCGGAGTCACCTAGTGCAG” the binding signal was 10500 fluorescence intensity (a.u.).
In the case of “ACCCTCCGTTTCTAAATATTTAACACCGTTGACTTTTTAGCGGAGTCACCTAGTGCAG”, the binding signal is reported as 23700 fluorescence intensity (a.u.).
With “TATTTTTAAAAAAGTCAACGGCGTCTTGTGGGATGGAGGGCGGAGTCACCTAGTGCAG” the binding signal was 21300 fluorescence intensity (a.u.).
For “GAGATGTGTCCATATTTGTAGTATTGGGTGGTATCTATTTCGGAGTCACCTAGTGCAG”, the binding signal was 8550 fluorescence intensity (a.u.).
With “CTCGGGAATTCGGGTGGTTTGGTTGGGTTTCGTGGAGAATCGGAGTCACCTAGTGCAG” the binding signal was 18700 fluorescence intensity (a.u.).
With “CACATGTTATTACCACCTCATTTTGCGTAAAACACTTAATCGGAGTCACCTAGTGCAG” the binding signal was 8460 fluorescence intensity (a.u.).
In the case of “AGTCTGAGCCACCTTTCATTACCCATCCAAGATTCGGTTTCGGAGTCACCTAGTGCAG”, the binding signal is reported as 8900 fluorescence intensity (a.u.).
“GAGCTCCAAAGCTACGGTTTTTTTTTCTCTTTCTTTCTCACGGAGTCACCTAGTGCAG” was tested, and the binding signal was 9080 fluorescence intensity (a.u.).
In the case of “TTTTTTTTCTGTTAGTACTGTTTTTGGTCCAAACATCTTTCGGAGTCACCTAGTGCAG”, the binding signal is reported as 8180 fluorescence intensity (a.u.).
For “GCTTTTCTTCCTCGACAAGGCCGCCTGCACCACCGTCTCCCGGAGTCACCTAGTGCAG”, the binding signal was 10500 fluorescence intensity (a.u.).
For “ATATATATATATATATATATATGTGTGTGTGTGTGTGTCCCGGAGTCACCTAGTGCAG”, the binding signal was 14500 fluorescence intensity (a.u.).
In the case of “TTTTTGGCTGGTCAAATTTGGCTAGTGTGGGGAGGGTTTTCGGAGTCACCTAGTGCAG”, the binding signal is reported as 23600 fluorescence intensity (a.u.).
For “GTTGATTTTTTTTAAATATGTTTGACCGTTCGTCTTATTCCGGAGTCACCTAGTGCAG”, the binding signal was 8600 fluorescence intensity (a.u.).
“CGTTCGCGTTTCGGTTTGACCGCGCGTCTCGCCTAGATTTCGGAGTCACCTAGTGCAG” was tested, and the binding signal was 8650 fluorescence intensity (a.u.).
In the case of “TGGTTATGTGCCACAAATCATATATGCAATTTTGACTATACGGAGTCACCTAGTGCAG”, the binding signal is reported as 9270 fluorescence intensity (a.u.).
For “TCTCTTATACTGATTTTTGGGTCCAATCCCTTACCGTTGACGGAGTCACCTAGTGCAG”, the binding signal was 8150 fluorescence intensity (a.u.).
“TTTTCATCTGAGCTTATGTTCCAACTTTTATTTTTAATCACGGAGTCACCTAGTGCAG” was tested, and the binding signal was 8780 fluorescence intensity (a.u.).
With “GTGGACGTTTTTGACTTTGTACTTTCAACGTTTGACCATTCGGAGTCACCTAGTGCAG” the binding signal was 13900 fluorescence intensity (a.u.).
With “GTGAGGTGGGGTGGTGTGGCTTCTGCTGCTGCTGCTACTGCGGAGTCACCTAGTGCAG” the binding signal was 15100 fluorescence intensity (a.u.).
For “CGCTGCGCTGCCGGTCCATTTCTAGAAGCCCTCGCGCTCCCGGAGTCACCTAGTGCAG”, the binding signal was 9130 fluorescence intensity (a.u.).
In the case of “CTCTCCCGGTCGCGCCGCCATCTCCTCTCCCAATCGCGCGCGGAGTCACCTAGTGCAG”, the binding signal is reported as 8860 fluorescence intensity (a.u.).
With “TTGTCTCACCACTGCTTCGCATCCTCCGCCGCCGCCTCACCGGAGTCACCTAGTGCAG” the binding signal was 11000 fluorescence intensity (a.u.).
“GGGTGGGTGGGGCGGTGCTTTCCTGGAGATGGGAGAGTGGCGGAGTCACCTAGTGCAG” was tested, and the binding signal was 23000 fluorescence intensity (a.u.).
With “ATTGGATGTTAAGTTGTGTTTTTGCTGTTTCATGGTTTTACGGAGTCACCTAGTGCAG” the binding signal was 11400 fluorescence intensity (a.u.).
With “AAATTATAACGAGGGGTGAGGGGCTAAGAACCTATTTTCGCGGAGTCACCTAGTGCAG” the binding signal was 9700 fluorescence intensity (a.u.).
In the case of “CTTCCCTAAATGTTTGACACCGTTGACTTTTTAAAATATACGGAGTCACCTAGTGCAG”, the binding signal is reported as 10500 fluorescence intensity (a.u.).
With “AAGCAGCAAAAGTCACACATACACTCTCTCTGCTACTACTCGGAGTCACCTAGTGCAG” the binding signal was 8160 fluorescence intensity (a.u.).
For “AATGTATGACGCCGTTGACTTTTTATCAAACGTTTGACCACGGAGTCACCTAGTGCAG”, the binding signal was 34800 fluorescence intensity (a.u.).
In the case of “TTAGGGGTAGGCTAGAGATTGATTGGGGCTTATATGATAACGGAGTCACCTAGTGCAG”, the binding signal is reported as 19700 fluorescence intensity (a.u.).
With “TTTCCGCATTTCCGCTCCTCTCTTTTTTACCCTTGACATGCGGAGTCACCTAGTGCAG” the binding signal was 8530 fluorescence intensity (a.u.).
For “GCGGCGGCGGGGCGGCGTCGGGGAGGGAGGAGGAGCAGTGCGGAGTCACCTAGTGCAG”, the binding signal was 10700 fluorescence intensity (a.u.).
For “ATGGGTTGGTAGAGGGGAGGGAACGCGCGACGGTGGCGAGCGGAGTCACCTAGTGCAG”, the binding signal was 8740 fluorescence intensity (a.u.).
